SW480 rereplic: inducers of DNA re-replication in SW480 colon cancer cells; actives 1.8% (n = 340,000); SW480 DNA re-replication, Hoechst DNA content imaging, 48 h; Potency, µM (series often up to 46.1 µM), for inactives: at the top dose re-replication activation, actives largely listed as activators; also: % of control where 0% means no effect; nearly all actives have a fitted effect of over 55% in size
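Image-based DNA-content assay: after two days of treatment, nuclei were labelled with the DNA dye Hoechst and imaged, and hits were compounds raising the count of nuclei showing high fluorescence intensity.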
KB-3-1 cytotox: kills parental KB-3-1 adenocarcinoma cells | AID 1347075 | KB-3-1 viability, CellTiter-Glo ATP luminescence, 72 h | Potency, µM (top dose mostly 46.1 µM), actives largely listed as cytotoxic | actives 1.4% (n = 400,000); also: % is scaled to controls: 0 for no effect and ±100 for the full control effect; nearly all actives have a fitted effect of over 60% in size
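Luminescent ATP read-out (CellTiter-Glo) measures survival of drug-naive KB-3-1 cells after 72 h compound exposure at 37 °C. Titration series was screened from lowest to highest concentration, with DMSO vehicle plates as background controls.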
KB-V1 cytotox: kills drug-selected multidrug resistant KB-V1 cells; KB-V1 MDR cells viability, CellTiter-Glo, 72 h; Potency, µM (titrated, usually from 46.1 µM), usual class: cytotoxic; actives 3.4% (n = 400,000); AID 1347076; also: % is scaled to controls: 0 for no effect and ±100 for the full control effect; nearly all actives have a fitted effect of over 60% in size
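KB-V1 cells (P-gp-expressing MDR subline of KB-3-1) in phenol-red-free DMEM with 10% FBS were exposed to library compounds over a concentration series for 72 h at 37 degrees C. Viability read by CellTiter-Glo luminescence; concentration-effect curves fitted after normalization.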
HT1080NT lethal: kills 2HG-producing HT-1080-NT fibrosarcoma cells. HT-1080-NT fibrosarcoma viability, CellTiter-Glo ATP luminescence, 48 h. Potency, µM (titrated, usually from 46.1 µM), without a hit: top-dose activity, negative = less viability, hits mostly cytotoxic. actives 1.6% (n = 360,000);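 also: NT is the 2HG producing partner of a matched IDH1 knockdown line; 0% = DMSO-treated cells and -100% = media-only wells without cells; nearly all actives have a fitted effect of over 55% in size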
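Viability of the 2HG-overproducing fibrosarcoma line after 48 hours of compound exposure at 37 degrees C was determined by luminescence with CellTiter-Glo, and concentration-effect curves were then fitted and categorized.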
MCF10A rerep: induces DNA re-replication in MCF 10a normal breast cells; MCF 10A DNA re-replication, Hoechst nuclear intensity, 48 h; Potency, µM (highest dose often 46.1 µM), for inactives: at the highest dose activity, positive = re-replication, usual class: activators; actives 2.9% (n = 350,000); AID 624296; also: % of control where 0% means no effect; nearly all actives have a fitted effect of over 50% in size
HT1080 IDH1KD tx: toxicity to HT-1080 IDH1 knockdown cells (counter line) | HT-1080 IDH1 knockdown viability, ATP luminescence, 48 h | Potency, µM (doses to about 46.1 µM), without a hit: at the top dose activity, negative = toxicity, most hits filed as cytotoxic | actives 2% (n = 360,000) | AID 686971;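 also: 0% = DMSO wells and -100% = cell-free medium wells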
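After a 2 h attachment period, IDH1KD HT-1080 cells took pin-transferred compound for 48 h at 37 °C; ATP-based luminescence after 10 min room-temperature reagent incubation reported viability.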
* marks the source's active call; other numbers are inactive results; i = inactive; ? = inconclusive; / = no result shown; ! = not active in a repeat; [ ] = another dose, or the depositor's remark. The list is not random: actives were taken first. Their share in the collection is about 7.9%. Calls follow the shape of the dose curve; as a rule, active = well fitted curve in the direction sought with a large enough effect; inconclusive = small, poorly fitted or top-dose-only effect, or another doubt; inactive = no such curve, though single readings can be large; an effect the other way counts as inactive or inconclusive. Potency is read from the fitted curve at half-maximal effect.

SMILES	SW480 rereplic	KB-3-1 cytotox	KB-V1 cytotox	HT1080NT lethal	MCF10A rerep	HT1080 IDH1KD tx
O=C(Nc1nnc(-c2ccncc2)s1)Nc1ccc(Cl)cc1F	/	i	i	/	/	/
CC(C)[C@@H](NC(=O)OC(C)(C)C)c1cc(C(=O)c2c(-c3ccccc3)[nH]c3ccccc23)c(N)s1	/	?	23.1µM*	?	/	?
O=C1c2ccccc2C(=O)N1CCc1c[nH]c2ccccc12	-81.4%	i	?	-1.4%	23.8%	-3.2%
O=C(NC1CCCCC1)c1cc(Nc2cccc(C(F)(F)F)c2)nc2ccccc12	/	i	i	/	/	/
Cn1nc([N+](=O)[O-])nc1S(C)(=O)=O	9.2µM*	?	?	16.4µM*	5.8µM*	16.4µM*
COc1ccc(C(C[N+](=O)[O-])c2c(C)cc3ccccn23)cc1 (centres undefined)	?	i	i	?	20.6µM*	?
CCc1ccc(Nc2nc(N3CCOCC3)nc(N3CCOCC3)n2)cc1	8.2µM*	?	i	-0.5%	19.4%	3.5%
Clc1ccc2nc[nH]c2c1	/	i	i	/	/	/
NS(=O)(=O)c1ccc(-c2ccc(/C=C3\C(=O)Nc4cc(Cl)ccc43)o2)cc1	?	i	i	-8.7%	?	-15.4%
CCc1c(C)c2ccc(O)c(CN3CCN(c4ccc(F)cc4)CC3)c2oc1=O	/	?	i	/	/	/
OCC1OC(n2cnc3c(NCc4ccco4)ncnc32)C(O)C1O (centres undefined)	8.2µM*	13µM*!	?	11.6µM*	1.03µM*	11.6µM*
Cc1cccc(/C=C/c2nc3ccccc3c(=O)[nH]2)c1	5.17µM*	?	?	?	8.2µM*	?
Cc1cccc(NC(=O)C(c2cccc([N+](=O)[O-])c2)N2CCCCC2)c1 (centres undefined)	27.9%	i	14.6µM*	-0.3%	5.5%	-6.2%
COc1ccc2c(c1)cc1c(=O)n(CC(=O)NCCCc3ccccc3)nc(C)n12	/	i	i	/	/	/
CC(=O)Nc1ccc(S(=O)(=O)N2CCSc3ccccc32)cc1	3.66µM*	5.8µM*	i	20.6µM*	6.51µM*	13µM*
Cc1ccc(CCNC(=O)C2CCCN(S(C)(=O)=O)C2)cc1 (centres undefined)	-2.5%	i	i	8.1%	-5.9%	17.4%
COc1cccc(NC(=O)C2CCC(CNS(=O)(=O)c3cccs3)CC2)c1 (centres undefined)	20.6µM*	?	i	?	?	-7.6%
CCn1cc(C2=NCC(C)O2)c2ccccc21 (centres undefined)	?	i	i	10.7%[9.24 µM]	9.4%	?
Cc1ccc(/C=N/NC(=O)CN2CCN(S(=O)(=O)c3ccc(Br)cc3)CC2)s1	-2.1%	i	?	4.4%	3.2%	8.4%
COc1cc(OC)cc(C2=Cc3ccc(OC)cc3C(CC(C)=O)N2c2ccc(C#CC3(N)CCCCC3)cc2)c1 (centres undefined)	/	?	i	16.4µM*	/	25.9µM*
COCCNC(=O)CCn1c(=O)[nH]c2cc(OC)c(OC)cc2c1=O	/	i	i	/	/	/
Cc1ccc(NC(=O)c2ccc(Cl)c(NC(=O)c3cccs3)c2)cc1	29.1%	i	i	?	-15.7%	?
O=c1[nH]c(=O)n([C@H]2C[C@@H](O)[C@@H](CO)O2)cc1F	/	?	i	/	/	/
CC(C(=O)Nc1ccc2c(c1)OCO2)N(C)CC(=O)Nc1ccc(Cl)cc1 (centres undefined)	-5.0%	i	23.1µM*	-0.7%	-4.9%	-4.1%
Cc1ccc(-n2sc3ccccc3c2=O)cc1S(=O)(=O)N1CCCCC1	?	?	?	?	16.4µM*	?
SMILES	SW480 rereplic	KB-3-1 cytotox	KB-V1 cytotox	HT1080NT lethal	MCF10A rerep	HT1080 IDH1KD tx
Cc1ccc(/C=C(/C#N)C(=O)NC(C)c2ccccc2)o1 (centres undefined)	5.7%	i	18.4µM*	-1.4%	-3.9%	-4.3%
COc1ccccc1-n1ccnc(SCC(=O)NCc2ccccc2Cl)c1=O	1.9%	i	20.6µM*	-4.6%	5.3%	-7.6%
Cc1ccsc1C(=O)OCC(=O)NC1CCCCC1	/	i	i	11.0%	/	16.3%
COc1ccc(OCc2nc(C#N)c(NCc3ccccc3Cl)o2)cc1	/	i	i	/	/	/
Cc1cc(Nc2cc(Cl)ccc2C)n2nc(-c3ccccc3)nc2n1	/	i	i	/	/	/
CC(C)c1ccc(S(=O)(=O)N2CCN(C(C)C(=O)Nc3ccccc3-c3ccccc3)CC2)cc1 (centres undefined)	2.2%	i	i	14.1%	3.4%	11.9%
O=C(Nc1ccc(F)c(F)c1)C1CCN(S(=O)(=O)c2cccs2)CC1	4.5%	i	16.4µM*	2.9%	11.8%	8.4%
c1ccc(N=C2SCCCS2)cc1	/	i	i	-3.5%	/	-7.0%
Cn1nc(C(F)(F)F)c(-c2ccc(F)cc2)c1NC(=O)Nc1ccc(F)cc1	-14.2%	?	?	23.1µM*	-27.2%	?
CC1=CC(C)(C)N(C(=O)CSc2nnc(-c3ccc(C)cc3)o2)c2ccc(C)cc21	16.4%	?	8.2µM*	-1.7%	?	-7.3%
CCOC(=O)C1=C(O)c2ccccc2C(=O)/C1=C\c1ccc(C)cc1	?	?	?	?	20.6µM*	18.4µM*
Cc1cc(C(=O)N2CCN(Cc3ccc4c(c3)OCO4)CC2)cs1	-5.9%	i	14.6µM*	12.4%	?	-2.8%
Cc1ccc(NC(=O)CN2C(=O)C3(SCC(=O)N3c3cccc(Cl)c3)c3ccccc32)cc1C (centres undefined)	/	i	10.3µM*	/	/	/
COC(=O)c1[nH]c2ccccc2c1NC(=O)CN1CCN(C/C=C/c2ccccc2)CC1	15.8%	i	?	?	9.2%	?
O=C(Nc1ccc(Cl)cc1C(=O)NCC1CCCO1)c1ccc(Cl)cc1Cl (centres undefined)	-62.8%	i	10.3µM*	1.6%	?	5.5%
Cc1ccc(Nc2nc3ccccc3n3nnnc23)cc1	-126.2%	i	i	-8.2%	?	-2.6%
NC(=O)Cn1cc(/C=N\NS(=O)(=O)c2ccc(Cl)cc2)c2ccccc21	1.1%	i	i	-10.6%	5.0%	-15.6%
